Reference: PubChem BioAssay
Results filed as inconclusive are left out. The source made the active and inactive calls.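 The calls were made as follows: active = cell viability at or below a set limit in both duplicate runs, the limit being the all-compound median minus 4 SD (cut at about 23% in these data, passing the limit was not always enough); inconclusive = no clear call, values can overlap the other calls; inactive = the rest.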

Assay: growth suppression of beta-catenin knockout HCT116, pilot screen, human colon tumor cells (AID 823);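 also: 0% = wells killed by 20 µM Hyamine and 100% = untreated DMSO cell wells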
Details: CellTiter-Glo, 60 h, at 10 µM, active compounds read low

Row | SMILES | viability
1 | CCCCCn1c(=O)[nH]c2cc(C(=O)NCc3ccc4c(c3)OCO4)ccc2c1=O | 71.2% (inactive)
2 | O=C(C1=C(O)C(=O)N(CCc2ccccc2)C1c1cccnc1)c1ccco1 (stereo not given) | 104% (inactive)
3 | Cc1ccc2c(c1)c(C)c(C)n2CC(O)Cn1nc(C)cc1C (stereo not given) | 87.1% (inactive)
4 | CCOC(=O)N1CCC(NC(=O)C(Cc2ccccc2)NC(=O)C2CCCCC2)CC1 (stereo not given) | 100% (inactive)
5 | c1coc(CNc2nc3sc4c(c3c3ncnn23)CCCC4)c1 | 99.4% (inactive)
6 | COc1ccc(N2CCN(CCNC(=O)c3ccc(NC(=O)C4CCCO4)cc3)CC2)cc1 (stereo not given) | 99.8% (inactive)
7 | Cc1cc(C)n(-c2cc(=O)n(C)c(=O)n2C)n1 | 92.3% (inactive)
8 | Cc1ccnc(Sc2nc3c(c(=O)[nH]c(=O)n3C)n2CCCc2ccccc2)n1 | 91.8% (inactive)
9 | Cc1ccc(Cn2c(Sc3nccc(C)n3)nc3c2c(=O)[nH]c(=O)n3C)cc1 | 83.5% (inactive)
10 | Cc1ccc(CNC(=O)CCS(=O)(=O)c2cccc3nonc23)cc1 | 98.8% (inactive)
11 | CCC(=O)Nc1cc(C)c(NC(=O)c2ccco2)cn1 | 98.5% (inactive)
12 | CNC(=O)c1ccc(-c2sc3nc(N4CCOCC4)c4c(c3c2N)CCCC4)o1 | 39.6% (inactive)
13 | CC(=O)NCC(=O)N(c1c(C)n(C)n(-c2ccccc2)c1=O)C1(C(=O)NC2CCCC2)CCCCC1 | 97.2% (inactive)
14 | CCN(CC)S(=O)(=O)c1cc(Br)ccc1OC | 94.8% (inactive)
15 | Cc1ccc(S(=O)(=O)N2CCC(C(=O)N[C@@H](C)C(=O)NCC3CCCO3)CC2)cc1 (stereo not given in full) | 97% (inactive)
16 | COc1ccc(C2C3=C(CC(C)(C)CC3=O)Nc3n[nH]c(C)c32)cc1 (stereo not given) | 93% (inactive)
17 | O=C(Nc1nnc(C2CC2)o1)c1ccc(S(=O)(=O)N2CCCc3ccccc32)cc1 | 14.3% (active)
18 | C=CCNC(=O)c1ccc2c(c1)nnn2C | 103% (inactive)
19 | COc1ccc(CNc2oc(COc3ccccc3)nc2C#N)cc1 | 79% (inactive)
20 | N#C/C(=C1\CCCN1)c1ccc2ccccc2n1 | 94.2% (inactive)

Row | SMILES | viability
21 | OCC1(c2cc(C(F)(F)F)n[nH]2)CCCCC1 | 91.4% (inactive)
22 | O=C(OCC(=O)N1CCN(C(=O)c2ccco2)CC1)C1=COCCO1 | 105% (inactive)
23 | COc1ccc(Nc2ncnc3c2cnn3Cc2ccccc2)cc1 | 88.9% (inactive)
24 | CCCSc1nc(N)c2c3c(sc2n1)CN(C)CC3 | 80.9% (inactive)
25 | CC(NC(=O)C(C)(C)C)c1nc2ccccc2n1C (stereo not given) | 95.1% (inactive)
26 | CC1CN(C(=O)c2ccccc2C(=O)c2ncc[nH]2)CC(C)O1 (stereo not given) | 99% (inactive)
27 | S=c1nc(-c2ccccc2)n(CCN2CCOCC2)c2c1CCCC2 | 92.6% (inactive)
28 | CCCCCCn1c(SCC(=O)c2ccccc2)nc2c1c(=O)[nH]c(=O)n2C | 53% (inactive)
29 | COCC(=O)NCc1nc2ccccc2[nH]1 | 105% (inactive)
30 | COC(=O)CCC(=O)Oc1ccc(OC(=O)CCC(=O)OC)cc1 | 72.9% (inactive)
31 | CC1Cc2ccccc2N1C(=O)CCS(=O)(=O)c1cccc2nonc12 (stereo not given) | 85.7% (inactive)
32 | O=C(CN1CCN(c2ccccn2)CC1)Nc1cccc(C(F)(F)F)c1 | 97.9% (inactive)
33 | CCN(CC)C(=O)c1cn(CC)c(=O)c2cc(OC)c(OC)cc12 | 103% (inactive)
34 | CC1(C)Cc2c(sc3c2c(=N)n(Cc2ccco2)c(=O)n3CC(=O)Nc2cccc(Cl)c2)CO1 | 75% (inactive)
35 | CCCCCn1c(=O)[nH]c2cc(C(=O)NCCCN(CC)CC)ccc2c1=O | 47.3% (inactive)
36 | CCOC(=O)C1CCN(C(=O)c2ccc(NC(=O)C3CCCO3)cc2)CC1 (stereo not given) | 88.8% (inactive)
37 | Cc1sc(NC(=O)c2ccco2)c(C(c2cccnc2)N2CCN(c3ccc(F)cc3)CC2)c1C (stereo not given) | 13.3% (active)
38 | CCN(CC)S(=O)(=O)c1ccc(NC(=O)Cn2c(=O)oc3ccccc32)cc1 | 96.7% (inactive)
39 | c1ccc(Nc2nc(N3CCCCC3)nc(N3CCNCC3)n2)cc1 | 3.71% (active)
40 | Nc1ncnc2c1ncn2C1CCC(CO)C(O)C1 (stereo not given) | 107% (inactive)
